What all share (assay): qHTS profiling for inhibitors of Plasmodium falciparum proliferation (AID 504749); further: nearly all actives have a fitted effect of over 60% in size;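 on activity, negative = inhibition: 0% = DMSO vehicle and full inhibition = artemisinin control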
What all share (conditions): P. falciparum in erythrocytes, SYBR Green DNA, 72 h; series mostly up to 28.7 µM

One experiment concerns N140. The method in brief:
(§1)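 In a 72 h erythrocytic culture (37 C, humidified, 5% CO2) at 2.5% hematocrit and 0.3% starting parasitemia, compounds were tested; SYBR Green I in detergent lysis buffer stained parasite DNA overnight.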

Another experiment relates to P93_24. The method in brief: as §1
A further experiment concerns P94_40. The method in brief:
as §1

The test system of the next experiment is PAD. The method in brief:
as §1

The next experiment concerns PC15. The method in brief: as §1
In a further experiment the test system is PC26. The method in brief: as §1
In the next experiment the test system is PC49. Put shortly:
as §1

In a further experiment the test system is SC27B. Put shortly:
as §1

For a further experiment, the system named is TAB109. Put shortly: as §1
The subject of the next experiment is TAB113. The method in brief: as §1

The text below walks through data of PubChem BioAssay (NCATS).

SMILES strings stand for the structures. Inconclusive results are not listed. Unmarked numbers belong to inactive results. Activity calls are given as the source filed them. The call rests on the fitted dose curve; in most records, active means well fitted inhibition curve with a large enough effect; inconclusive means small, poorly fitted or top-dose-only effect; inactive means flat fitted curve, though single readings scatter.
Potency means the concentration at half of the fitted maximal effect.

For the molecule `O=C1CN=C(c2ccccc2)c2cc([N+](=O)[O-])ccc2N1`, the Potency entry in the experiment with N140, with P93_24, in the experiment on P94_40, with PAD, with PC15 and in the experiment on PC26 was “inactive” each time. The Potency result with PC49, with SC27B, in the experiment with TAB109 and in the experiment on TAB113 was “inactive” each time.
Turning to `O=P1(N(CCCl)CCCl)NCCCO1` (centres undefined), the Potency entry with N140, in the experiment on P93_24, in the experiment with P94_40, in the experiment on PAD, in the experiment on PC15 and in the experiment on PC26 was “inactive” in each case. Also, the Potency result in the experiment on PC49, in the experiment with SC27B, in the experiment with TAB109 and with TAB113 was “inactive” each time.
As for `NCCc1ccc(O)cc1`, the Potency entry in the experiment on N140, in the experiment with P93_24, with P94_40, in the experiment on PAD, in the experiment on PC15 and with PC26 was “inactive” in each case. The Potency entry in the experiment with PC49, with SC27B, with TAB109 and in the experiment on TAB113 was “inactive” in each case.
For `CN1C(=O)COc2c(C(=O)NC3CN4CCC3CC4)cc(Cl)cc21` (centres undefined), the Potency entry in the experiment on N140, in the experiment on P93_24, in the experiment with P94_40, with PAD, in the experiment with PC15 and with PC26 was “inactive” in each case. In addition, the Potency entry with PC49, with SC27B, in the experiment on TAB109 and with TAB113 was “inactive” throughout.
`CCCCCCCCCC(=O)O[C@H]1CC[C@H]2[C@@H]3CCC4=CC(=O)CC[C@@H]4[C@H]3CC[C@]12C`: the Potency entry in the experiment with N140, in the experiment on P93_24, in the experiment on P94_40, in the experiment on PAD, with PC15 and in the experiment on PC26 was “inactive” each time. In addition, the Potency entry in the experiment on PC49, in the experiment on SC27B, with TAB109 and in the experiment with TAB113 was “inactive” in each case.
With `CC(C)NC(C)C`, the Potency entry in the experiment with N140, in the experiment with P93_24, in the experiment with PAD, in the experiment on PC15, in the experiment on PC26 and in the experiment on SC27B was “inactive” each time. Also, the Potency result with TAB109 and in the experiment on TAB113 was “inactive” throughout.
Consider `COP(=S)(OC)Oc1ccc(SC)c(C)c1`, for which the Potency result with N140, in the experiment on P93_24, in the experiment with P94_40, with PAD, in the experiment on PC15 and in the experiment on PC49 was “inactive” throughout. Further, the Potency entry in the experiment with SC27B, with TAB109 and in the experiment on TAB113 was “inactive” throughout.
For the molecule `CCOP(=S)(OCC)Oc1ccc2c(C)c(Cl)c(=O)oc2c1`, the values for the Potency with P94_40 and with TAB113 were 11.2 µM (active) and 7.94 µM (active), respectively. The Potency entry in the experiment on PAD, with PC15, in the experiment on PC26 and in the experiment on PC49 was “inactive” in each case.
Consider `COc1ccc2c(c1)C13CCCC[C@@H]1C(C2)N(C)CC3` (some centres undefined), for which the Potency entry with N140 and in the experiment with TAB113 was “inactive” in each case. Also, in the experiment with PC49, the Potency is 3.55 µM (active).
Regarding `Cc1ncsc1CCCl`, the Potency result in the experiment with N140, in the experiment with P94_40, in the experiment on PAD, with PC15, in the experiment with PC26 and with PC49 was “inactive” throughout. For the same molecule, the Potency entry with SC27B, with TAB109 and in the experiment on TAB113 was “inactive” each time.
Take `O=C1c2ccccc2C(=O)c2ccccc21`: the Potency entry in the experiment with P94_40 and in the experiment on PC49 was “inactive” each time.
For the molecule `O=C(Nc1ccc(Br)cc1)c1cc(Br)cc(Br)c1O`, the Potency result in the experiment with N140, with P93_24, in the experiment with P94_40, with PAD, with PC15 and in the experiment with PC26 was “inactive” throughout. The Potency result in the experiment on PC49, with SC27B, in the experiment with TAB109 and in the experiment with TAB113 was “inactive” each time.
On to `CCC1(c2ccccc2)C(=O)N(COC)C(=O)N(COC)C1=O`, for which the Potency entry in the experiment on N140, in the experiment with P93_24, in the experiment with P94_40, with PAD, with PC15 and with PC26 was “inactive” each time. Further, the Potency entry in the experiment on PC49, in the experiment on SC27B and in the experiment with TAB113 was “inactive” in each case.
Turning to `CC(C)(C)NCC(O)c1ccccc1Cl` (centres undefined), the Potency with P94_40 is 11.2 µM (active); with PC49, 12.6 µM (active).
For the molecule `C[C@]12CCC(=O)C=C1CC[C@@H]1[C@@H]2CC[C@]2(C)C(=O)CC[C@@H]12`, the Potency result in the experiment with N140, with P93_24, in the experiment with P94_40, in the experiment on PC15, in the experiment with PC26 and with PC49 was “inactive” throughout. Besides, the Potency entry with SC27B, in the experiment on TAB109 and in the experiment on TAB113 was “inactive” in each case.
As for `C=CCN1C[C@H](C)N([C@H](c2ccc(C(=O)N(CC)CC)cc2)c2cccc(OC)c2)C[C@H]1C`, the Potency entry in the experiment with SC27B was “inactive”.
In the case of `O=C1Nc2ccc(Cl)cc2C(c2ccccc2Cl)=NC1O` (centres undefined), the Potency result in the experiment on N140, with PC15, in the experiment with PC26, in the experiment with PC49, in the experiment with SC27B and in the experiment on TAB109 was “inactive” throughout. For the same molecule, the Potency entry in the experiment with TAB113 is “inactive”.
With `COC(=O)C(c1ccccc1)C1CCCCN1` (centres undefined), the Potency entry with N140, with P93_24, in the experiment with P94_40, with PAD, with PC15 and in the experiment on PC26 was “inactive” each time. For the same molecule, the Potency entry with SC27B, with TAB109 and in the experiment with TAB113 was “inactive” in each case.
For `O=C1c2ccccc2C(=O)C1C(=O)C(c1ccccc1)c1ccccc1`, the Potency entry in the experiment with N140, in the experiment with P93_24, in the experiment on P94_40, with PAD, with PC15 and with PC26 was “inactive” throughout. The Potency entry in the experiment on PC49, with SC27B and in the experiment with TAB113 was “inactive” throughout.
With `COC1CC(=C(c2cccs2)c2cccs2)C[N+](C)(C)C1` (centres undefined), the Potency in the experiment with N140 was 7.94 µM (active); in the experiment with P93_24, 5.01 µM (active); with P94_40, 2.24 µM (active); in the experiment on TAB109, 10 µM (active). Also, the Potency result with PC49 is “inactive”.
As for `NC(=O)c1cc([N+](=O)[O-])cc([N+](=O)[O-])c1`, the Potency entry in the experiment with P94_40, in the experiment with PAD, in the experiment with PC49, in the experiment with SC27B, with TAB109 and in the experiment on TAB113 was “inactive” each time.
`CC(C)c1cccc(C(C)C)c1O`: the Potency result with N140, in the experiment with P93_24, in the experiment with P94_40, in the experiment on PAD, in the experiment with PC15 and with PC49 was “inactive” each time. For the same molecule, the Potency entry in the experiment with SC27B, in the experiment with TAB109 and with TAB113 was “inactive” each time.
With `C[C@](O)(CS(=O)(=O)c1ccc(F)cc1)C(=O)Nc1ccc(C#N)c(C(F)(F)F)c1`, the Potency entry in the experiment with N140, with P93_24, in the experiment on P94_40, with PAD, with PC15 and in the experiment with PC26 was “inactive” each time. Besides, the Potency result in the experiment on PC49, in the experiment with SC27B and in the experiment with TAB113 was “inactive” in each case.
Take `Cc1nnc2n1-c1ccc(Cl)cc1C(c1ccccc1)=NC2`: the Potency entry in the experiment with N140, with P93_24, in the experiment on PAD, in the experiment with PC15, with PC26 and in the experiment on PC49 was “inactive” in each case. Besides, the Potency result in the experiment on SC27B and in the experiment with TAB113 was “inactive” each time.
For the molecule `Clc1ccc(C(c2ccc(Cl)cc2)C(Cl)(Cl)Cl)cc1`, the Potency result in the experiment with P93_24, in the experiment on PC15, in the experiment with PC49, in the experiment with SC27B and in the experiment on TAB109 was “inactive” each time.
On to `C=C(C)[C@H]1CN[C@H](C(=O)O)[C@H]1CC(=O)O`, for which the Potency result with N140, with PAD, in the experiment on PC15, in the experiment with PC26, in the experiment on PC49 and in the experiment with SC27B was “inactive” in each case. For the same molecule, the Potency result in the experiment with TAB109 and in the experiment with TAB113 was “inactive” in each case.
In the case of `CN1C(=O)NC(=O)C(C)(C2=CCCCC2)C1=O` (centres undefined), the Potency entry in the experiment on N140, in the experiment on P93_24, with P94_40, with PAD, with PC15 and in the experiment on PC26 was “inactive” throughout. For the same molecule, the Potency entry with PC49, with SC27B, in the experiment on TAB109 and in the experiment on TAB113 was “inactive” each time.
Regarding `CC(C)(C)NCC(O)c1cc(Cl)c(N)c(C(F)(F)F)c1` (centres undefined), the Potency is 2.82 µM (active) in the experiment with N140; 3.55 µM (active) in the experiment on P93_24; 12.6 µM (active) with PAD; 11.2 µM (active) in the experiment with PC15; 11.2 µM (active) with PC49.
`NNc1ccccc1`: the Potency result in the experiment with N140, in the experiment on P93_24, in the experiment with P94_40, in the experiment with PAD, in the experiment on PC15 and in the experiment with PC26 was “inactive” throughout. The Potency result in the experiment on PC49, in the experiment on SC27B, in the experiment on TAB109 and in the experiment with TAB113 was “inactive” each time.
Consider `CCCCC/C=C\C/C=C\C/C=C\C/C=C\CCCC(=O)NCC(=O)O`, for which the activity, negative = inhibition was -7.13% [at 2.67 µM] with N140; -5.2% [at 2.67 µM] in the experiment with P93_24; -8.27% [at 2.67 µM] in the experiment with P94_40; 4.88% [at 2.67 µM] with PAD; 6.96% [at 2.67 µM] in the experiment on PC15; 8.23% [at 2.67 µM] in the experiment on PC26. Also, the activity, negative = inhibition in the experiment with SC27B is 0.575% [at 2.67 µM]; in the experiment with TAB109, -11.7% [at 2.67 µM]; with TAB113, 3.88% [at 2.67 µM].
As for `O=C(N/N=C/c1ccc([N+](=O)[O-])o1)c1cc([N+](=O)[O-])cc([N+](=O)[O-])c1O`, the Potency in the experiment with N140 was 0.708 µM (active); in the experiment on P93_24 it was 0.1 µM (active); with P94_40 it was 0.0794 µM (active); in the experiment with PAD, 0.0071 µM (active); with SC27B it was 0.141 µM (active); in the experiment with TAB109 it was 0.0141 µM (active). For the same molecule, in the experiment on TAB113, the Potency is 0.282 µM (active). Moreover, the Potency entry in the experiment on PC15 is “inactive”.
`CCC(C)(C)c1ccc(O)cc1`: the Potency result in the experiment with N140, in the experiment with P93_24, in the experiment with P94_40, in the experiment on PAD, with PC15 and in the experiment with PC26 was “inactive” in each case. In addition, the Potency entry in the experiment on PC49, with SC27B, with TAB109 and with TAB113 was “inactive” in each case.
As for `COc1ccc2c(c1OC)C(=O)O[C@H]2[C@@H]1c2cc3c(cc2CCN1C)OCO3`, the Potency entry with PC26 was “inactive”.
With `CN1CCC(O)(c2ccc(F)cc2)C(C(=O)c2ccc(F)cc2)C1` (centres undefined), the Potency result with N140, in the experiment with P94_40, in the experiment on PAD, in the experiment with PC15, in the experiment on PC26 and with PC49 was “inactive” in each case. In addition, the Potency entry with SC27B, with TAB109 and in the experiment with TAB113 was “inactive” each time.
In the case of `Nc1ccc([As](=O)(O)O)cc1`, the Potency entry with N140, with P93_24, in the experiment on PAD, in the experiment on PC15, with PC26 and in the experiment with PC49 was “inactive” each time. For the same molecule, the Potency result in the experiment with SC27B, with TAB109 and in the experiment with TAB113 was “inactive” in each case.
